Compound activity deposited in PubChem by Broad Institute.
The full list was thinned out, with hits kept by preference.
Vaccinia inh – blocks a specific stage of Vaccinia orthopoxvirus infection, primary screen, cell-based, single point; AID 1053133, 2014; 89,000 compounds, 0.01% hits; activity change (mCherry), % (concentration not given with the values); Vaccinia-infected cells, mCherry/Venus stage reporter fluorescence; active compounds read low; in the data active = activity change below about -37%, passing the limit was not always enough; tested in A549 cells
Numbers without * were called inactive.

SMILES	Vaccinia inh
COc1ccccc1-c1ccc2c(c1)[C@@H]1[C@@H](CCN1C(=O)C1CC1)[C@@H](CO)N2	-31
CCC(=O)Nc1ccc2c(c1)OC[C@@H](C)N(C(=O)c1ccccn1)C[C@@H](C)[C@H](OC)CN(C)C2=O	2
O=C(C1CCC1)N1CC2(C1)[C@@H](c1ccccc1)[C@@H](CO)N2C(=O)CC1CC1	8
CO[C@@H]1CN(C)C(=O)c2ccc(NC(=O)c3ccno3)cc2OC[C@H](C)N(S(C)(=O)=O)C[C@H]1C	22
CO[C@H]1CN(C)C(=O)c2ccc(NC(C)=O)cc2OC[C@@H](C)N(C(=O)CC2CC2)C[C@@H]1C	-7
CN(C)C(=O)c1ccc(-c2ccccc2[C@H]2[C@@H](C#N)N(C(=O)C3CCC3)[C@H]2CO)cc1	13
O=C(Nc1ccc2c(c1)[C@@H]1C[C@@H](CC(=O)N3CCc4ccccc4C3)O[C@@H](CO)[C@@H]1O2)Nc1ccccc1F	-93*
O=C(c1ccncc1)N1CC2(C1)[C@@H](c1ccccc1)[C@@H](CO)N2CC1CC1	3
C[C@@H]1CN([C@H](C)CO)C(=O)c2cccc(NC(=O)C3CCCCC3)c2O[C@H]1CN(C)CC1CCCCC1	4
O=C(C[C@H]1CC[C@H]2[C@@H](COC[C@H](O)CN2Cc2ccc(Oc3ccccc3)cc2)O1)N1CCOCC1	-29
CCCNC(=O)N1CC2(CN(S(C)(=O)=O)C2)c2c(n(C)c3cc(OC)ccc23)[C@@H]1CO	17
COc1ccccc1CN1CC[C@@H]2[C@@H](CO)Nc3ccc(-c4ccc(C(=O)N(C)C)cc4)cc3[C@@H]21	-39*
CO[C@H]1CN(C)C(=O)c2cc(NC(C)=O)ccc2OC[C@@H](C)N(C(=O)C2CCOCC2)C[C@@H]1C	25
C[C@H](CO)N1C[C@H](C)[C@H](CN(C)CC2CCCCC2)Oc2ccc(NS(=O)(=O)c3cccs3)cc2C1=O	12
CN1CCN(C(=O)c2cc3c(c(-c4cccc(Br)c4)n2)[C@H](CCO)N([S@@](=O)C(C)(C)C)C3)CC1	5
Cc1noc(C)c1S(=O)(=O)N(C)C[C@H]1Oc2c(NC(=O)C3CCCCC3)cccc2C(=O)N([C@@H](C)CO)C[C@H]1C	-2
CN1CCN(C(=O)C[C@@H]2CC[C@@H]3[C@H](COc4ccc(NC(=O)c5cccs5)cc4C(=O)N3C)O2)CC1	-9
C/C=C/c1ccc([C@@H]2[C@H](CO)N3CCCCN(S(=O)(=O)c4ccc(F)cc4)C[C@@H]23)cc1	-35
CCC(=O)Nc1ccc2c(c1)OC[C@@H](C)N(C(=O)c1cnccn1)C[C@H](C)[C@@H](OC)CN(C)C2=O	12
C[C@H](CO)N1C[C@H](C)[C@H](CN(C)S(=O)(=O)c2ccc(F)cc2)Oc2cc(C#Cc3ccncc3)ccc2S1(=O)=O	-20
C[C@H](CO)N1C[C@H](C)[C@H](CN(C)CC2CCCCC2)Oc2ccc(NC(=O)Cc3ccccc3)cc2CC1=O	-5
COc1ccccc1-c1ccc2c(c1)[C@@H]1[C@@H](CCN1C(=O)C1CCCCC1)[C@@H](CO)N2	-86*
Cc1noc(C)c1NC(=O)Nc1ccc2c(c1)C(=O)N([C@H](C)CO)C[C@@H](C)[C@H](CN(C)Cc1ccncc1)OCCCC[C@@H](C)O2	12
CC(=O)N(C)C[C@H]1Oc2cc(-c3cccnc3)ccc2S(=O)(=O)N([C@H](C)CO)C[C@@H]1C	-4
COCC(=O)Nc1ccc2c(c1)C(=O)N(C)[C@@H]1CC[C@@H](CC(=O)NCc3ccccc3)O[C@H]1CO2	0
SMILES	Vaccinia inh
O=C(Nc1cccc(Cl)c1)N1C[C@H]2[C@@H](c3ccccc31)[C@@H](CO)N2C(=O)c1ccncc1	3
CCCc1cn(CC[C@@H]2CC[C@@H](NC(=O)Nc3ccc4c(c3)OCO4)[C@H](CO)O2)nn1	11
C[C@@H](O)C#Cc1ccc2c(c1)O[C@@H](CN(C)Cc1ccc(-c3ccccc3)cc1)[C@@H](C)CN([C@@H](C)CO)S2(=O)=O	-92*
O=S(=O)(Cc1ccccc1)N1CCCCN2[C@H](CO)[C@@H](c3ccc(-c4cccnc4)cc3)[C@H]2C1	31
COc1ccc(S(=O)(=O)N[C@H]2CC[C@H](CC(=O)N3CCC(Cc4ccccc4)CC3)O[C@H]2CO)cc1	-22
C[C@H](O)C#Cc1ccc2c(c1)O[C@H](CN(C)Cc1ccccc1)[C@@H](C)CN([C@@H](C)CO)S2(=O)=O	-26
C/C=C/c1ccc2c(c1)O[C@@H](CN(C)Cc1cncnc1)[C@H](C)CN([C@H](C)CO)S2(=O)=O	10
CCCc1cn(CC[C@H]2CC[C@@H](NC(=O)C3CC3)[C@@H](CO)O2)nn1	1
CCS(=O)(=O)Nc1ccc2c(c1)C(=O)N(C)[C@H]1CC[C@@H](CC(=O)N3CCN(C)CC3)O[C@@H]1CO2	10
Cn1cnc(CCNC(=O)[C@H]2[C@H](CO)[C@H]3Cn4c(cccc4=O)[C@@H]2N3C(=O)Nc2ccccc2)c1	1
C[C@@H]1CN([C@H](C)CO)C(=O)c2cccc(NS(=O)(=O)c3ccccc3)c2O[C@@H]1CN(C)C(=O)Nc1ccc2c(c1)OCO2	4
CC(C)C#Cc1cnc2c(c1)C(=O)N([C@@H](C)CO)C[C@H](C)[C@@H](CN(C)C(=O)c1ccccc1F)O2	1
COCC(=O)N1C[C@H](C)[C@@H](OC)CN(C)C(=O)c2ccc(NC(=O)C3CCC3)cc2OC[C@@H]1C	8
O=C(Nc1ccc(C(F)(F)F)cc1)Nc1ccc2c(c1)[C@H]1C[C@@H](CC(=O)N3CCc4ccccc4C3)O[C@H](CO)[C@H]1O2	-32
O=C(N[C@H]1C=C[C@@H](CC(=O)N2CCN(c3ccccc3)CC2)O[C@@H]1CO)c1ccccc1	3
O=C(C1CCCC1)N1CC2(C1)[C@H](c1ccccc1)[C@H](CO)N2Cc1ccccc1F	-22
CNC[C@@H]1Oc2cc(C#C[C@@H](C)O)ccc2S(=O)(=O)N([C@@H](C)CO)C[C@H]1C	4
C[C@H]1CN([C@@H](C)CO)C(=O)c2cc(-c3ccc(C#N)cc3)cnc2O[C@H]1CN(C)Cc1ccncc1	8
Cc1ccc(S(=O)(=O)Nc2cccc3c2O[C@H](CN(C)CC2CC2)[C@@H](C)CN([C@@H](C)CO)C3=O)cc1	7
N#C[C@@H]1[C@@H](c2ccc(-c3ccccc3F)cc2)[C@@H](CO)N1C(=O)Cc1ccccc1	-7
C[C@H]1CN([C@@H](C)CO)C(=O)c2cccc(NS(=O)(=O)c3ccc(F)cc3)c2O[C@H]1CN(C)S(=O)(=O)c1ccc(Cl)cc1	-5
Cc1ccccc1CN(C)C[C@@H]1OCc2cn(nn2)CCCC(=O)N([C@H](C)CO)C[C@H]1C	-4
C[C@H]1CN([C@@H](C)CO)C(=O)c2cc(NS(=O)(=O)c3ccc(F)cc3)ccc2O[C@H]1CN(C)S(=O)(=O)c1cccs1	3
CCC(=O)Nc1ccc2c(c1)C(=O)N(C)[C@@H]1CC[C@H](CC(=O)N3CCCCC3)O[C@@H]1CO2	4
CN(C)C(=O)c1ccc(-c2cccc(-c3nc(C(=O)NC4CCC4)cc4c3[C@@H](CCO)N([S@](=O)C(C)(C)C)C4)c2)cc1	-11
CN(C)C(=O)c1ccc(-c2ccc3c(c2)[C@@H]2[C@@H](CCN2Cc2ccc4c(c2)OCO4)[C@H](CO)N3)cc1	-29
Cc1noc(C)c1S(=O)(=O)N(C)C[C@@H]1OCCCC[C@H](C)Oc2ccc(NC(=O)Nc3ccccc3)cc2C(=O)N([C@H](C)CO)C[C@H]1C	-17
COc1ccc(S(=O)(=O)Nc2ccc3c(c2)C(=O)N([C@H](C)CO)C[C@H](C)[C@H](CN(C)S(=O)(=O)c2ccccc2)OCCCC[C@@H](C)O3)cc1	1
